Records with an inconclusive call do not appear. Where a structure was tested more than once in an assay, its records may differ in their call. The source made the active and inactive calls. Rule for the calls, unless noted: active = hit-call score of the fitted dose curve at least 0.9, where 1 is the maximum; inactive = score below 0.9.
What was measured:
[1] = read-out: Secreted IgG (sIgG), gene 3500; test: BSK_BT_sIgG: BioMAP Diversity Plus: BT Assay for Secreted IgG (sIgG) Biomarker Activity (AID 2284226); conditions: primary human B cells with PBMC
Procedure, shortened: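 Secreted IgG from a human primary B cell–PBMC co-culture was measured by ELISA 24 hours after dosing, with DMSO defining baseline activity.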

[2] = BSK_BT_Bcell_Proliferation: Viability Assessment in the BioMAP Diversity Plus: BT Assay for B cell Proliferation (AID 2284227); conditions: primary human B cells with PBMC
Procedure, shortened: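 Human B cells co-cultured with PBMC were dosed with test chemicals and relative cell number was quantified by SRB staining at 72 h. Cells were fixed in 10% TCA, stained with 0.1% SRB and read at 560 nm. Activity was fitted in the positive direction against DMSO.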

[3] = read-out: Interleukin 6 (IL6), IL6 (gene 3569); test: BSK_BT_xIL6: BioMAP Diversity Plus: BT Assay for Interleukin 6 (IL6) Biomarker Activity (AID 2284228); conditions: primary human B cells with PBMC
Procedure, shortened: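 Readout: secreted IL-6 via Luminex xMAP multiplex, 24 h post-dosing. System: primary human B cells co-cultured with PBMC. Signal change scored relative to DMSO vehicle, positive fitting direction.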

[4] = read-out: Interleukin 17A (IL17A), IL17A (gene 3605); test: BSK_BT_xIL17A: BioMAP Diversity Plus: BT Assay for Interleukin 17A (IL17A) Biomarker Activity (AID 2284229); conditions: primary human B cells with PBMC
Procedure, shortened: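 Luminex xMAP readout of secreted IL-17A; human B cell + PBMC co-culture; 24 h post-dose; positive-direction fit vs DMSO negative control.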

[5] = read-out: Tumor necrosis factor (Homo sapiens) (UniProt P01375); test: BSK_BT_xTNFa: BioMAP Diversity Plus: BT Assay for Tumor necrosis factor alpha (TNF-alpha) Biomarker Activity (AID 2284230); conditions: primary human B cells with PBMC
Procedure, shortened: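 B cells with PBMC in co-culture, dosed and sampled at 24 h; secreted TNF-alpha measured by Luminex xMAP bead assay. Activity fitted in the gain direction against DMSO as negative control and baseline.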

[6] = CCTE_Mundy_HCI_Cortical_Synap_Neur_Matur_NeuriteSpotCountPerNeuriteLength: CCTE's Synaptogenesis and Neurite Maturation Assay in rat cortical cells for Neurite Spot Count per Neurite Length, Mundy Lab (AID 2284210)
Procedure, shortened: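 Rat primary cortical cultures, AraC added at DIV 5 to suppress glia; chemical exposure from DIV 7 to DIV 12. Fixed cells stained for MAP2 and synaptophysin plus Hoechst; synaptophysin puncta per neurite length quantified by high-content imaging, relative to DMSO.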

[7] = CCTE_Mundy_HCI_Cortical_Synap_Neur_Matur_BPCount: CCTE's Synaptogenesis and Neurite Maturation Assay in rat cortical cells for Branch Point Count, Mundy Lab (AID 2284211)
Procedure, shortened: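 Branch point number is quantified by automated imaging of fluorescently labelled neurites and synapses in rat primary cortical neurons exposed from DIV 7 to DIV 12. Activity is analysed relative to DMSO negative control.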

[8] = CCTE_Mundy_HCI_Cortical_NOG_NeuriteCount: CCTE's Neurite Outgrowth Assay in rat cortical cells for Neurite Count, Mundy Lab (AID 2284212);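 note: cells fixed about two days after chemical exposure began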
Procedure, shortened: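 Neurite number per cell from high-content imaging of betaIII-tubulin immunostaining, with Hoechst nuclear counterstain.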

[9] = CCTE_Mundy_HCI_Cortical_NOG_NeuriteLength: CCTE's Neurite Outgrowth Assay in rat cortical cells for Neurite Length, Mundy Lab (AID 2284213);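 for AC50: neurites imaged about 48 to 50 h after chemical exposure began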
Procedure, shortened: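 Neurite length was read by high-content imaging of βIII-tubulin-labelled neurites in rat primary cortical cultures. Activity was fitted relative to DMSO.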

[10] = CCTE_Mundy_HCI_Cortical_Synap_Neur_Matur_NeuriteLength: CCTE's Synaptogenesis and Neurite Maturation Assay in rat cortical cells for Neurite Length, Mundy Lab (AID 2284214)
Procedure, shortened: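 Neurite length in rat primary cortical cultures is imaged after MAP2, synaptophysin and Hoechst staining. Dosing starts DIV 7, ending DIV 12; DMSO serves as negative control and baseline.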

[11] = CCTE_Mundy_HCI_Cortical_Synap_Neur_Matur_NeuriteSpotCountPerNeuron: CCTE's Synaptogenesis and Neurite Maturation Assay in rat cortical cells for Neurite Spot Count per Neuron Count, Mundy Lab (AID 2284215)
Procedure, shortened: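 Read-out: neurite-associated synaptophysin puncta per neuron, imaged by high-content analysis after MAP2, synaptophysin and Hoechst staining. Rat primary cortical cultures, dosed DIV 7 through DIV 12; DMSO served as baseline.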

[12] = CCTE_Mundy_HCI_Cortical_Synap_Neur_Matur_SynapseCount: CCTE's Synaptogenesis and Neurite Maturation Assay in rat cortical cells for Synapse Count, Mundy Lab (AID 2284218)
Procedure, shortened: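 Synapse count per neuron is measured in rat cortical neurons exposed to chemicals between DIV 7 and DIV 12, with glial growth arrested by AraC at DIV 5. Synaptophysin and MAP2 staining is imaged automatically; activity is fitted relative to DMSO.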

[13] = CCTE_Mundy_HCI_Cortical_Synap_Neur_Matur_NeuriteCount: CCTE's Synaptogenesis and Neurite Maturation Assay in rat cortical cells for Neurite Count, Mundy Lab (AID 2284222);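 note: exposure from day 7 to day 12 in vitro with readout at day 12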
Procedure, shortened: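 Rat primary cortical cells; AraC added at DIV 5, chemicals dosed with media change at DIV 7 through DIV 12. MAP2/synaptophysin/Hoechst immunostaining, high-content imaging of neurite number; fitted relative to DMSO.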

[14] = CCTE_Mundy_HCI_Cortical_Synap_Neur_Matur_CellBodySpotCount: CCTE's Synaptogenesis and Neurite Maturation Assay in rat cortical cells for Cell Body Spot Count, Mundy Lab (AID 2284223)
Procedure, shortened: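 Read-out: cell body-associated synaptophysin puncta per neuron, imaged after MAP2, synaptophysin and Hoechst staining. Rat cortical cells, AraC DIV 5, chemical dosing DIV 7, fixation DIV 12. Activity fitted in positive direction relative to DMSO baseline.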

[15] = CCTE_Mundy_HCI_hNP1_Pro_ResponderAvgInten: CCTE's Proliferation Assay in human neuroprogenitor cells, Mundy Lab (AID 2284224; active = hit-call score of the fitted dose curve at least 0.9, where 1 is the maximum;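 note: human neural progenitor cells hNP1 derived from WA09 embryonic stem cells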)
Procedure, shortened: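 Proliferation read as average intensity of BrdU-positive cells, imaged at 26.25 h post-dosing: chemical exposure started after 40–44 h culture, BrdU during final 4 h, paraformaldehyde fixation. Positive-direction fit relative to DMSO.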

[16] = UKN4_HCS_LUHMES_cell_viability: Viability Assessment in the University of Konstanz (UKN) Leist Lab Neurite Outgrowth Assay in human LUHMES cells (UKN4) (AID 2284232)
Procedure, shortened: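 Human dopaminergic-model LUHMES neurons were exposed to chemicals for 24 h after a 2-day differentiation. Viability was scored by imaging Hoechst H-33342 staining, with activity fitted in both directions relative to DMSO controls.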

[17] = UKN2_HCS_IMR90_cell_viability: Viability Assessment in the University of Konstanz (UKN) Leist Lab Neural Crest Cell Migration Assay in human induced IMR90 Pluripotent Stem Cells (UKN2) (AID 2284233);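 note: viability of neural crest cells differentiated from IMR90 iPSC measured by calcein-AM fluorescence imaging; cells exposed to compound for 24 h after a 24 h migration phase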
Procedure, shortened: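 Neural crest cells derived from IMR90 iPSC migrate into a stopper-free zone for 24 h in EGF/FGF medium, then are exposed to compound for 24 h. Viability assessed by calcein-AM and Hoechst staining with high-content imaging, fitted bidirectionally versus DMSO.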

Measured: AC50

Chain of Tumor necrosis factor (Homo sapiens) (P01375 whole entry, looked up): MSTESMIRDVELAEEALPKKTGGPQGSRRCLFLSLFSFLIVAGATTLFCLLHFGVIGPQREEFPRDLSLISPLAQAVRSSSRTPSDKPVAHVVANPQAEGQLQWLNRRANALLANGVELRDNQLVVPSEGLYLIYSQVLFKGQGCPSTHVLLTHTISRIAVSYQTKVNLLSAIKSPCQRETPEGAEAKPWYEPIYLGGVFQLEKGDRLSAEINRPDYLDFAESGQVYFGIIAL

C=CC=CC=CCCCCC
inactive: [2] | [4] | [5]
active: [1] 7.13 µM | [3] 6.43 µM

CCCCC/C=C\C/C=C\CCCCCCCC(=O)OC
active: [1] 20 µM | [2] 26.3 µM | [3] 24.8 µM | [4] 23.8 µM | [5] 30 µM

COc1ccc2nc(N)sc2c1
inactive: [1] | [2] | [3] | [4] | [5]

O=Nc1ccc(O)cc1
inactive: [1] | [2] | [3] | [4] | [5]

CCCCCCCCCCCCCCCC[N+](C)(C)CC
active: [1] 0.0956 µM | [2] 1.81 µM | [3] 13.4 µM | [4] 1.63 µM | [5] 12 µM

CCCCNc1ccc(NCCCC)c2c1C(=O)c1ccccc1C2=O
inactive: [1] | [2] | [3] | [4] | [5]

c1ccc2c(c1)ccc1ncccc12
inactive: [1] | [2] | [4] | [5]
active: [3] 1.14 µM

CCOc1nc(F)cc2nc(S(=O)(=O)Nc3c(Cl)cccc3C(=O)OC)nn12
inactive: [1] | [2] | [3] | [4] | [5]

CC1OC1C1CCC2(C)OC2C1 (stereo not drawn)
inactive: [1] | [2] | [3] | [4] | [5]

C=CCOc1c(Br)cc(Br)cc1Br
inactive: [1] | [2] | [3] | [4] | [5]

Nc1ncn([C@@H]2O[C@H](CO)[C@@H](O)[C@H]2O)c(=O)n1
inactive: [6] | [7] | [8] | [9] | [10] | [11] | [12] | [13] | [14] | [17]
active: [9] 7.87 µM | [15] 8.32 µM | [16] 16.5 µM | [17] 6.91 µM

C=CC(=O)OCC(Br)CBr (stereo not drawn)
active: [1] 7.95 µM | [2] 20 µM | [3] 12.9 µM | [4] 7.7 µM | [5] 28.1 µM

CC1(C)S[C@@H]2[C@H](NC(=O)COc3ccccc3)C(=O)N2[C@H]1C(=O)O
inactive: [6] | [7] | [8] | [9] | [10] | [11] | [12] | [13] | [14]

C/C=C\C/C=C/CCCCCCCCOC(C)=O
active: [1] 17 µM | [2] 28 µM | [3] 15.2 µM | [4] 15.1 µM | [5] 20 µM

O=C(Cl)c1cc(C(=O)Cl)cc(C(=O)Cl)c1
active: [1] 14.6 µM | [2] 29.3 µM | [3] 27.6 µM | [4] 15.4 µM | [5] 31.9 µM

From PubChem BioAssay (EPA / NIEHS)
